In the supplement of paper PMC12350171:
Structures can show the parent of a compound that is named as a salt. Values without a mark were called inactive.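 Rule for the calls: active = AUC significantly below DMSO controls by Student t-fit with adjusted P under 0.01; inactive = not significantly reduced.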

System: Shigella flexneri
Assay: growth AUC normalised to DMSO control (fraction of control); higher = less growth inhibition, active = hit call of the paper
Details: 20 µM
Outline: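 Pathogens were passaged twice under anaerobic conditions, then inoculated into pre-reduced mGAM plates at a starting OD578 of 0.01, with compound at 20 μM and 1% DMSO, and sealed with breathable membranes. For Haemophilus parainfluenzae, the medium was supplemented with hemin and NAD. OD578 was read every hour for 24 h in three biological replicates. Growth-curve AUC was calculated by the trapezoidal rule up to the exponential-to-stationary transition and normalised to DMSO controls on the same plate.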

Row | Structure (SMILES) | growth AUC normalised to DMSO control
1 | CN(C)CCOC(c1ccccc1)c1ccccc1 [Diphenhydramine hydrochloride] | 0.976
2 | COC(=O)C1=C(C#N)NC(C)=C(C(=O)OC(C)C)C1c1cccc([N+](=O)[O-])c1 (stereo not given) [Nilvadipine] | 1.03
3 | Nc1nc2n[nH]nc2c(=O)[nH]1 [Azaguanine-8] | 1.05
4 | CCN(CC)CCOC(=O)C(Cc1cccc2ccccc12)CC1CCCO1 (stereo not given) [Nafronyl oxalate] | 0.977
5 | O=c1n(CCCN2CCN(c3cccc(Cl)c3)CC2)nc2ccccn12 [Trazodone hydrochloride] | 0.991
6 | CCCOc1ccc(C(=O)OCCN(CC)CC)cc1N [Proparacaine hydrochloride] | 1.02
7 | CN1CCCN(C(c2ccccc2)c2ccc(Cl)cc2)CC1 (stereo not given) [Homochlorcyclizine dihydrochloride] | 0.938
8 | CCCCOC(=O)c1ccc(N)cc1 [Butamben] | 0.995
9 | OC(CCN1CCCCC1)(c1ccccc1)c1ccccc1 [Pridinol methanesulfonate salt] | 1.02
10 | CCCNC(C)C(=O)Nc1ccccc1C (stereo not given) [Prilocaine hydrochloride] | 1
11 | COc1cccc2c1C(=O)c1c(O)c3c(c(O)c1C2=O)C[C@@](O)(C(=O)CO)C[C@@H]3O[C@H]1C[C@H](N)[C@H](O)[C@H](C)O1 [Doxorubicin hydrochloride] | 0.932
12 | CCC(=O)OCC(=O)[C@@]1(OC(=O)CC)[C@H](C)C[C@H]2[C@H]3[C@H]([C@@H](O)C[C@@]21C)[C@@]1(C)C=CC(=O)C=C1C[C@H]3Cl [Alclometasone dipropionate] | 0.974
13 | Nc1nc(N)nc(-c2cc(Cl)ccc2Cl)n1 [Irsogladine maleate] | 1
14 | CC(C)(C)NCC(O)c1ccc(O)c(CO)c1 (stereo not given) [Salbutamol] | 0.97
15 | C[C@H](CCC(=O)O)[C@H]1CC[C@H]2[C@@H]3[C@@H](O)C[C@@H]4C[C@H](O)CC[C@]4(C)[C@H]3CC[C@]12C [Urosiol] | 1.02
16 | OCCN1C[C@H](O)[C@@H](O)[C@H](O)[C@H]1CO [Miglitol] | 0.971
17 | CCCC(CCC)C(=O)O [Valproic acid] | 1.02
18 | CCOC(=O)c1ccc(N)cc1 [Benzocaine] | 1.03
19 | CCSc1ccc2c(c1)N(CCCN1CCN(C)CC1)c1ccccc1S2 [Thiethylperazine maleate] | 1.02
20 | COC(=O)Nc1nc2cc(C(=O)c3ccc(F)cc3)ccc2[nH]1 [Flubendazol] | 0.994

Row | Structure (SMILES) | growth AUC normalised to DMSO control
21 | O=C(Cn1ccnc1[N+](=O)[O-])NCCO [Etanidazole] | 1.03
22 | Cc1cccc(N(C)C(=S)Oc2ccc3ccccc3c2)c1 [Tolnaftate] | 1.02
23 | CCC(C)n1ncn(-c2ccc(N3CCN(c4ccc(OCC5COC(Cn6cncn6)(c6ccc(Cl)cc6Cl)O5)cc4)CC3)cc2)c1=O (stereo not given) [Itraconazole] | 1.03
24 | C[C@]12C[C@H](O)[C@H]3[C@@H](CCC4=CC(=O)CC[C@@]43C)[C@@H]1CC[C@@H]2C(=O)CO [Corticosterone] | 0.978
25 | Nc1c(Br)cc(Br)cc1CN[C@H]1CC[C@H](O)CC1 [Ambroxol hydrochloride] | 0.987
26 | O=C(O)c1cn(C2CC2)c2cc(N3CCNCC3)c(F)cc2c1=O [Ciprofloxacin hydrochloride monohydrate] | 0.0218 (active)
27 | OCCOCCN1CCN(C(c2ccccc2)c2ccc(Cl)cc2)CC1 (stereo not given) [Hydroxyzine dihydrochloride] | 0.875 (active)
28 | CN1CCC(OC(c2ccccc2)c2ccccc2)CC1 [Diphenylpyraline hydrochloride] | 0.996
29 | NCc1ccc(S(N)(=O)=O)cc1 [Mafenide hydrochloride] | 0.998
30 | O=C(O)CCc1nc(-c2ccccc2)c(-c2ccccc2)o1 [Oxaprozin] | 1.02
31 | CCN(CC)CCNC(=O)c1cc(Br)c(N)cc1OC [Bromopride] | 1.01
32 | CN(C/C=C/c1ccccc1)Cc1cccc2ccccc12 [Naftifine hydrochloride] | 1.01
33 | Nc1nc(=O)n([C@@H]2CS[C@H](CO)O2)cc1F [(-) Emtricitabine] | 0.961
34 | CC(C(=O)O)c1ccc(C(=O)c2cccs2)cc1 (stereo not given) [Suprofen] | 1.04
35 | OCCN1CCN(CCCN2c3ccccc3C=Cc3ccccc32)CC1 [Opipramol dihydrochloride] | 0.962
36 | c1ccc(CC2=NCCN2)cc1 [Tolazoline hydrochloride] | 1.02
37 | CC=C(C)C(=O)OC1C(OC(C)=O)C2(CO)C(O)CC3(C)C(=CCC4C5(C)CCC(OC6OC(C(=O)O)C(OC7OC(CO)C(O)C(O)C7O)C(O)C6OC6OC(CO)C(O)C(O)C6O)C(C)(CO)C5CCC43C)C2CC1(C)C (stereo not drawn) [Beta-Escin] | 1
38 | N=C(N)N/N=C/c1c(Cl)cccc1Cl [Guanabenz acetate] | 0.998
39 | CCN1CCC[C@H]1CNC(=O)c1c(OC)ccc(Br)c1OC [Remoxipride hydrochloride] | 1.04
40 | C/C=C(/C(=C/C)c1ccc(O)cc1)c1ccc(O)cc1 [Dienestrol] | 1.04
